From PubChem BioAssay (NCI)
The panel holds about 83,000 compounds, 20% with a hit somewhere; the sample as a whole holds those more often.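 Interpretation: 100, growth as untreated; towards 0, rising growth inhibition; 0, no net growth; 0 to -100, cell death. Compounds scoring below 10 were considered active.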 Values without a mark were called inactive. Calls of active or inactive are those of the source.

What was measured:
Test in all cases: NCI-60 one-dose screen, 48 h (100 = growth as untreated, 0 = no growth, -100 = all killed)
Conditions in all cases: 10 µM
EKVX NSCLC = test system: EKVX NSCLC
SN12C renal = test system: SN12C renal
UO-31 renal = test system: UO-31 renal
TK-10 renal = test system: TK-10 renal
ACHN renal = test system: ACHN renal
CAKI-1 renal = test system: CAKI-1 renal
A498 renal = test system: A498 renal
CCRF-CEM leukemia = test system: CCRF-CEM leukemia
MOLT-4 leukemia = test system: MOLT-4 leukemia
SR leukemia = test system: SR leukemia

Row | Compound | growth (EKVX NSCLC) | growth (SN12C renal) | growth (UO-31 renal) | growth (TK-10 renal) | growth (ACHN renal) | growth (CAKI-1 renal) | growth (A498 renal) | growth (CCRF-CEM leukemia) | growth (MOLT-4 leukemia) | growth (SR leukemia)
1 | Cc1nc2ccc(CN(C)c3ccc(C(=O)N[C@@H](CCC(=O)O)C(=O)O)s3)cc2c(=O)[nH]1 | 72.9% | 47.7% | 39.9% | 48.6% | 34.1% | 28.5% | 21.5% | 33.1% | 26.2% | 44.6%
2 | Cc1cc(C)c(CCc2cc(C)c(C)cc2C)cc1C | 102% | 107% | 92.2% | 117% | 112% | 94.1% | 98.7% | 93% | 90.5% | 90.4%
3 | CCCN(CCC)CCC(O)c1cc2c(c3ccccc13)CCCC2 (configuration not stated) | 87.9% | 82% | 71.4% | 101% | 86.9% | 96.1% | 74.4% | 93.8% | 92.9% | 75.3%
4 | O=C1OCC2=C1C(c1cccc(Cl)c1)c1cc3c(cc1N2CCO)OCO3 (configuration not stated) | 56.6% | 42.9% | 45.1% | 58.2% | 46.3% | 39.6% | -7.88% (active) | 9.39% (active) | 26.4% | 32.5%
5 | O=C1OCC2=C1C(c1cccc(Cl)c1)c1cc3c(cc1N2CCO)CCC3 (configuration not stated) | 38.9% | 21.1% | 19% | 56.6% | 25.5% | 11.2% | -20.5% (active) | 10.4% | 13.7% | 27.6%
6 | COc1cc(/C=N/NC(=O)c2ccccc2Nc2cccc(C(F)(F)F)c2)cc(OC)c1OC | 53.5% | 57.4% | 41.4% | -18.2% (active) | 2.47% (active) | 29.2% | -13.2% (active) |  | 28.3% | -4.43% (active)
7 | CN(C)c1ccc(Cc2ccc(N(C)C)cc2Cl)c(Cl)c1 | 103% | 99.2% | 67.6% | 88.9% | 98.4% | 99.1% |  | 91.6% | 46% | 88.9%
8 | COC(=O)c1ccc(=O)oc1 | 98.6% | 85.8% | 75.7% | 103% | 98.9% | 101% |  | 101% | 94% | 89.2%
